Experimental data published in PubChem BioAssay AID488838 (National Center for Advancing Translational Sciences (NCATS), 2010).
Results filed as inconclusive are left out. Calls of active or inactive are those of the source. The call rests on the fitted dose curve; in most records, active means well fitted inhibition curve with a large enough effect; inconclusive means small, poorly fitted or top-dose-only effect; inactive means flat fitted curve, though single readings scatter.

Target: Luciferin 4-monooxygenase (Photinus pyralis) (UniProt P08659)
Sequence (P08659 whole entry, looked up, canonical isoform): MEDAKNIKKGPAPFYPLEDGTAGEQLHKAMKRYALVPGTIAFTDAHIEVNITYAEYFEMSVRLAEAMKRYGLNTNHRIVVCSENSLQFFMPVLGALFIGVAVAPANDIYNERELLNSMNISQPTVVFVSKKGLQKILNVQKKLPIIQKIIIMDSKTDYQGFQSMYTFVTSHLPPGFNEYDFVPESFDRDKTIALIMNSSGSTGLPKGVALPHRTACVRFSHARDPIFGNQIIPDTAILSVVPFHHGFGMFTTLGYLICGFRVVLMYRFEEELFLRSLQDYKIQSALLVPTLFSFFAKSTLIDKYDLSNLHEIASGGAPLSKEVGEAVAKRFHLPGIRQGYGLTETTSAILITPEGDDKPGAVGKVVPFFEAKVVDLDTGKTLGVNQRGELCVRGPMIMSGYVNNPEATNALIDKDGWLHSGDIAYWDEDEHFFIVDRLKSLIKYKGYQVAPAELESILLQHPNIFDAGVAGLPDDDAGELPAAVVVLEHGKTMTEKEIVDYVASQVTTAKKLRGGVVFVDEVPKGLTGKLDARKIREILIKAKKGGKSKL
Experiment: Counterscreen Assay for Enhancers of SMN2 Splice Variant Expression: Interaction with Luciferase Reporter for Further Probe SAR
Details: purified firefly luciferase, luminescence, 5 min; series mostly up to 57.5 µM
From the text: NIH Chemical Genomics Center [NCGC] NIH Molecular Libraries Probe Production centers Network [MLPCN] MLPCN Grant: R03 MH084179-01 Assay Submitter (PI): Elliot Androphy NCGC Assay Overview: Spinal muscular atrophy (SMA) is caused by insufficient levels of the survival motor neuron protein SMN. The SMN locus on chromosome 5q13 contains two inverted copies of SMN called SMN1 and SMN2 which are 99% identical at the amino acid level. SMN1 is a fully functional protein and SMN2 skips exon 7 90% of the time. Skipping of exon 7 produces non-functional protein product. 10% of the SMN2 protein includes exon 7 and is fully functional. In the SMA disease state, mutations in the SMN1 locus are the cause of the disease state. Because only 10% of SMN2 is of the fully functional form, it is not sufficient to overcome the deficiency produced by the loss of the SMN1 product. A therapy that either increases the amount of SMN2 product made increases the inclusion of exon 7 has been proposed for the treatment of SMA. We have designed an assay to identify small molecules that can increase the amount of functional SMN2 product by appending a luciferase reporter gene after the native SMN2 gene, such that inclusion of exon 7 in the expressed product places the luciferase sequence in frame, thus generating functional luciferase enzyme. One potential source of false positives in the primary screening assay is stabilization of the reporter luciferase via direct binding. This assay attempts to identify such compounds by screening directly for luciferase activity in the absence of the cellular system.
NCGC Assay Protocol Summary: The primary screen utilizes a luciferase reporter gene assay, combining the promoter and splicing based cassettes in tandem with the major portion of the native SMN1 cDNA, and then transfected into HEK293 cells. Compounds that modulate luciferase signal presumably modulate expression of […]. In this assay, we utilize purified firefly luciferase in lieu of a cellular reporter to identify compounds interacting directly with luciferase in the primary screen. Sequence, Parameter, Value, Description (1) Reagent, 2.5 uL, Enzyme in buffer (note A) (2) Compound, 23 nL, From stock solutions (3) Time, 5 minutes, Room temp (4) Reagent#2.5 ul, Luciferase detection reagent (note B) (5) Detector, 1 sec integrate, Luminescent read on Viewlux (note C) Sigma enzyme (1 mg) considered to be MW 61,000 diluted in 357 ul assay buffer to 50 uM stock. A - Enzyme and buffer consists of 50 mM Tris-acetate pH 7.6, 10 mM Mg acetate 0.05% BSA, 0.01% Tween and 5 nM firefly luciferase B - Detection reagent = britelite plus diluted 1:10 in PBS C - Viewlux settings were 1 second integration medium sensitivity Keywords: Spinal muscular atrophy, SMA, SMN2, high throughput screening, MLSMR, MLPCN, NIH Roadmap, qHTS and NCGC

Row | SMILES | Potency
1 | CCOC(=O)C1CCN(c2ncc(-c3ccc4c(c3)OCCCO4)s2)CC1 | 8 µM (active)
2 | CC(C)Oc1cccc(-c2cnc(N3CCC(C(N)=O)CC3)s2)c1 | 0.8 µM (active)
3 | CN(C)c1cccc(-c2cnc(N3CCC(C(N)=O)CC3)nc2)c1 | 11.3 µM (active)
4 | O=C(Nc1ccccc1)C1CCN(c2ncc(-c3ccc4c(c3)OCCCO4)s2)CC1 | 4.01 µM (active)
5 | CC(=O)N1CCN(c2nc(-c3ccc(Br)cc3)cs2)CC1 | 0.8 µM (active)
6 | Cc1ccc(-c2nnc(N3CCC(C(N)=O)CC3)s2)cc1 | 16 µM (active)
7 | COc1cc(-c2csc(N3CCC(C(N)=O)CC3)n2)cc(OC)c1OC | inactive
8 | N#Cc1ccc(-c2csc(N3CCC(C(N)=O)CC3)n2)cc1 | inactive
9 | CN(C)c1ccc(-c2csc(N3CCC(C(N)=O)CC3)n2)cc1 | inactive
10 | CN(C)c1cccc(-c2cnc(N3CCC(C(N)=O)CC3)s2)c1 | 0.635 µM (active)
11 | CCOC(=O)C1CCN(c2nc(-c3ccc(Br)cc3)cs2)CC1 | inactive
12 | CN(C)c1cccc(-c2cc(N3CCC(C(N)=O)CC3)ncn2)c1 | inactive
13 | NC(=O)C1CCN(c2ncc(Br)s2)CC1 | inactive
14 | CC(=O)NC1CCN(c2nc(-c3ccc(Br)cc3)cs2)CC1 | inactive
15 | COc1ccc(-c2csc(N3CCC(C(N)=O)CC3)n2)cc1OC | inactive
16 | NC(=O)C1CCN(c2nnc(-c3ccc4c(c3)OCCCO4)s2)CC1 | 3.57 µM (active)
17 | O=C(O)C1CCN(c2ncc(-c3ccc4c(c3)OCCCO4)s2)CC1 | 0.005 µM (active)
18 | NC(=O)C1CCN(c2nc(-c3ccc(OC(F)(F)F)cc3)cs2)CC1 | inactive
19 | Cc1ccc(-c2cnc(N3CCC(C(N)=O)CC3)s2)cc1 | 5.05 µM (active)
20 | NC(=O)C1CCN(c2ncc(-c3ccc4c(c3)OCO4)s2)CC1 | 3.18 µM (active)
21 | NC(=O)C1CCN(c2ncc(-c3ccc(Cl)cc3)s2)CC1 | 10.1 µM (active)
22 | NC(=O)C1CCN(c2nccc(-c3ccc4c(c3)OCCCO4)n2)CC1 | inactive
